Results from the supplement of paper PMC4894684.
Where a name gives a salt, the structure may show the parent alone. ± gives the standard deviation of the averaged measurements.

Tested on: Toxoplasma gondii RH (in HFF)
Assay: parasite growth relative to the screen mean (all compounds = 100%); higher = less inhibition of parasite growth
Settings: 5 µM; 72 h; oxygen 21 %
In short: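 RH β-Gal–GFP Toxoplasma at MOI 1:5 was used to infect confluent human foreskin fibroblasts in 96-well plates within 2 h of pin-transferring compounds to 5 µM final. After 72 h at 21% O2, parasite number was determined by CPRG β-Gal assay against standard curves on the same plate. Growth is relative to the screen mean and averaged over two screens, with all compounds = 100%.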

Compound	parasite growth
C1COC(NC(C2CC2)C2CC2)=N1 [Rilmenidine hemifumarate]	125 ± 13%
CNc1cc(OC)c(C(=O)NC2CCN(Cc3ccccc3)C2C)cc1Cl (centres undefined) [Nemonapride]	95.4 ± 2.2%
O=[N+]([O-])c1cc2nc(O)c(O)nc2cc1[N+](=O)[O-]	91.7 ± 27%
COC(=O)C(Cc1ccc(OCCn2c(=O)sc3cc(C(=O)c4ccccc4)ccc32)cc1)C(=O)OC	120 ± 5.3%
O=C1Nc2ccc(I)cc2/C1=C/c1cc(Br)c(O)c(Br)c1	114 ± 18%
COc1ccc(CC(=O)NC(/N=C(\NC#N)Nc2cccc3ncccc23)C(C)(C)C)cc1OC (centres undefined)	123 ± 17%
Cc1ccccc1N1CCN(S(=O)(=O)C[C@]23CC[C@H](C[C@@H]2NC(=O)[C@@H](N)CCS(C)(=O)=O)C3(C)C)CC1 [L-368,899 hydrochloride]	161 ± 16%
CC(C)(C)c1ccc(S(=O)(=O)/C=C/C#N)cc1	127 ± 30%
Nc1ncnc2c1ncn2C1CCCO1 (centres undefined)	70.4 ± 16%
Cl/C(=C\n1cncn1)c1ccc(Cl)cc1Cl [Loreclezole hydrochloride]	146 ± 12%
Nc1ncnc2n[nH]c(Nc3ccc(F)cc3)c12	94.4 ± 26%
COc1ccc2[nH]c([S+]([O-])Cc3ncc(C)c(OC)c3C)nc2c1 (centres undefined) [Omeprazole]	178 ± 7.3%
CCn1ccnc1CC1COc2ccccc2O1 (centres undefined) [Imiloxan hydrochloride]	120 ± 7%
Cc1nc2c(O)cccc2c(=O)[nH]1	122 ± 24%
Nc1ncnc2c1nc(Br)n2[C@@H]1O[C@@H]2COP(=O)(O)O[C@H]2[C@H]1O [8-Bromo-cAMP, sodium salt]	125 ± 25%
CS(=O)(=O)c1ccc(-c2cc(Br)sc2-c2ccc(F)cc2)cc1	47.5 ± 14%
CN1CCN(CCc2ccc(Cl)c(Cl)c2)CC1 [BD 1063 dihydrochloride]	50.9 ± 5.6%
COc1cc2nc(N3CCN(C(=O)C4CCCO4)CC3)nc(N)c2cc1OC (centres undefined) [Terazosin hydrochloride]	122 ± 12%
COc1ccccc1N1CCN(CCN2C(=O)c3ccccc3C(C)(C)C2=O)CC1 [ARC 239 dihydrochloride]	108 ± 47%
CN1CCN2c3ccccc3Cc3ccccc3C2C1 (centres undefined) [Mianserin hydrochloride]	154 ± 39%

Compound	parasite growth
OC[C@H]1O[C@@H](n2cnc3c(N[C@H]4CCC[C@@H]4O)ncnc32)[C@H](O)[C@@H]1O	140 ± 10%
CC(C)CC(NC(=O)OCC1c2ccccc2-c2ccccc21)C(=O)O (centres undefined)	59.8 ± 23%
CC(Cc1ccc(O)c(O)c1)(NN)C(=O)O [(S)-(-)-Carbidopa]	147 ± 34%
Cn1cnc2c(NCc3ccccc3)nc(NCCO)nc21 [Olomoucine]	127 ± 7.9%
CC(C)NC[C@H](O)COc1cccc2[nH]ccc12 [(S)-(-)-Pindolol]	127 ± 20%
N[C@@H](CC(=O)Nc1ccc(Oc2cc(F)c(F)cc2Br)cc1)C(=O)O	149.3 ± 0.68%
O=C(O)c1cc(O)c2ccc(Cl)cc2n1 [7-Chlorokynurenic acid]	119 ± 9.9%
CCCCCCCCCCCCCCCCn1cc[n+](Cc2ccccc2)c1C	< 0%
COC(=O)/C=C/c1cccc(N(Cc2ccc(-c3ccc(N(C)C)cc3)cc2)C(=O)C2CCCCC2)c1 [Fexaramine]	159 ± 7.7%
CC(=O)N[C@@H](Cc1c[nH]c2ccccc12)C(=O)OCc1cc(C(F)(F)F)cc(C(F)(F)F)c1	108 ± 52%
CN(CCc1ccc(Cl)c(Cl)c1)CC(O)COc1ccc(NS(C)(=O)=O)cc1 (centres undefined)	58.1 ± 4.3%
CNS(=O)(=O)Cc1ccc2[nH]cc(CCN(C)C)c2c1 [Sumatriptan succinate]	76.2 ± 11%
CC(C)[C@H](CO)Nc1nc(Nc2ccc(C(=O)O)c(Cl)c2)c2ncn(C(C)C)c2n1 [Purvalanol B]	141 ± 2.9%
CCCCc1nn(-c2ccccc2C(F)(F)F)c(=O)n1Cc1ccc(-c2ccccc2S(=O)(=O)NC(=O)c2sccc2C)cc1	137 ± 20%
Cc1c[nH]c(=O)n(CCCN2CCN(c3ccccc3OCC(F)(F)F)CC2)c1=O	116 ± 6.9%
COc1cccc(OC)c1OCCNCC1COc2ccccc2O1 (centres undefined) [WB 4101 hydrochloride]	93.3 ± 33%
Nc1c(Br)cc(Br)cc1CN[C@H]1CC[C@H](O)CC1 [Ambroxol hydrochloride]	136 ± 3.2%
O=C(O)COc1ccc(OCCNC[C@H](O)COc2ccccc2)cc1 [ICI 215,001 hydrochloride]	116 ± 14%
O=[N+]([O-])c1cc(Cl)ccc1S(=O)(=O)N1CCN(Cc2ccccc2)CC1	130 ± 24%
